PfHsp90 set2 – reduces growth (ATP signal) of yeast expressing P. falciparum Hsp90; inhibition, % at 9.4 µM; 310,000 tested, 0.32% active; S. cerevisiae expressing PfHsp90, BacTiter-Glo ATP, 48 h; yeast lacking PDR1 and PDR3 efflux regulators; AID 504621;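 active = every replicate shows inhibition above about 80%, whatever the replicate mean, limit read from the data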;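 also: 0% = DMSO neutral controls and 100% = 20 µM radicicol positive controls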
EBI2 block – EBI2 (human) antagonism. inhibition, % at 5 µM. EBI2 beta-arrestin recruitment, luminescence, 7a,25-OHC stimulated. 360,000 tested, 0.81% active; in the data active = inhibition above about 38%;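 also: enzyme fragment complementation signal reports receptor beta-arrestin coupling in cells; 0% = agonist plus DMSO wells and 100% = wells without agonist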
Target sequence (P32249 whole entry, looked up, the tested form may be a part): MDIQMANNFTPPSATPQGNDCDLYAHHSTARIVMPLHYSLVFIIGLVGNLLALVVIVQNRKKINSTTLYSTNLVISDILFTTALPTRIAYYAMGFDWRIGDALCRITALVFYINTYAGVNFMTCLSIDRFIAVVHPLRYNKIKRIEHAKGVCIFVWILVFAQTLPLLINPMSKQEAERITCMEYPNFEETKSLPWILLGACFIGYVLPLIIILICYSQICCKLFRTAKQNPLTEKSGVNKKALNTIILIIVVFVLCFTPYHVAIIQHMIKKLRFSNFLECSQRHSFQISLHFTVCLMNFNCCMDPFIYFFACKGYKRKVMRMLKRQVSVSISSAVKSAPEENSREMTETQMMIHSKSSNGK
tim10-1 inh – tim10-1 yeast growth inhibition. S. cerevisiae tim10-1 ts strain growth, BacTiter-Glo, 24 h. inhibition, % at 20 µM. 330,000 tested, 2.2% active. AID 463190;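 active = inhibition of at least 40%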;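 also: mutant grown at 25 °C; 0% = DMSO wells with yeast and 100% = wells holding no yeast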
tim23-1 inh – growth inhibitors of tim23-1 mutant yeast; AID 463212; S. cerevisiae tim23-1 growth, BacTiter-Glo luminescence, 24 h; inhibition, % at 20 µM; 330,000 tested, 1.3% active;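 active = growth inhibition of the mutant yeast at or above 50%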;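 also: temperature-sensitive mutant grown at 25 °C; plate controls were DMSO-treated mutant yeast for no effect and medium wells lacking yeast for full effect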
SKKanGAS inh – SKKanGAS growth inhibition; S. pyogenes SKKanGAS, kanamycin growth, BacTiter-Glo, 6 h; inhibition, % at 7.5 µM; 300,000 tested, 1.3% active;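 active = mean replicate score, as percent of positive control median, at least 50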;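 also: strain carries kanamycin resistance gene driven by streptokinase promoter and grows in 40 µg/ml kanamycin; loss of luminescence reflects streptokinase promoter inhibition or plain growth inhibition; 0% = median of DMSO wells and 100% = positive control at its reference dose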
TIM10 inh – inhibits growth of TIM10 yeast strain; S. cerevisiae TIM10 strain growth, BacTiter-Glo luminescence, 24 h; inhibition, % at 10 µM; 330,000 tested, 1.4% active;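 active = inhibition of 40% or more at the single tested concentration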;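 also: wild-type TIM10 isogenic control strain grown at permissive 25 °C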
tim10-1 confirm – confirmation of tim10-1 mutant yeast growth inhibitors | shares compounds with tim10-1 inh | S. cerevisiae tim10-1 ts strain growth, BacTiter-Glo, 24 h | inhibition, % at 20 µM | 7,400 tested, 56% active;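 active = inhibition of yeast growth at or above a set limit in either of two repeat tests at 20 µM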;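 also: tim10-1 mutant grown at permissive 25 °C to find synthetic lethal compounds; 0% = DMSO yeast wells and 100% = medium wells without yeast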
Numbers without * were called inactive. Most compounds without a hit are left out; they make up all but 4.7% or so of the library.

Results for O=S(=O)(N/N=C1/CCCc2ccccc21)c1ccc(Br)cc1 ?
PfHsp90 set2: -43; EBI2 block: -5; tim10-1 inh: 42*; tim23-1 inh: 28; SKKanGAS inh: 10; TIM10 inh: 36; tim10-1 confirm: 24

How did CCOC(=O)c1sc(NC(=O)c2cccc(S(=O)(=O)N3CCN(C)CC3)c2)cc1C do in these assays?
PfHsp90 set2: 10; EBI2 block: -1; tim10-1 inh: 6; tim23-1 inh: -3; SKKanGAS inh: 2; TIM10 inh: 16

What do the screens show for `COc1cccc(-c2csc(N3CCN(C(=S)Nc4ccccc4Cl)CC3)n2)c1`?
PfHsp90 set2: -31; EBI2 block: -14; tim10-1 inh: 44*; tim23-1 inh: 25; SKKanGAS inh: 15; TIM10 inh: 29; tim10-1 confirm: 34*

How did COc1ccc(C)c2sc(N(CCN(C)C)C(=O)c3ccc4ccccc4c3)nc12 do in these assays?
PfHsp90 set2: -28; EBI2 block: -27; tim10-1 inh: 44*; tim23-1 inh: 28; SKKanGAS inh: 9; TIM10 inh: 33; tim10-1 confirm: 26

Results for COc1ccc(N/C(C)=C/C(=S)Nc2ccccc2)cc1 ?
PfHsp90 set2: 5; EBI2 block: 12; tim10-1 inh: 41*; tim23-1 inh: 26; SKKanGAS inh: -1; TIM10 inh: 15; tim10-1 confirm: 15

How did O=C(c1ccncc1)c1ccc(NS(=O)(=O)c2ccc(Br)s2)cc1 do in these assays?
PfHsp90 set2: -8; EBI2 block: 3; tim10-1 inh: 10; tim23-1 inh: -4; SKKanGAS inh: 13; TIM10 inh: 1

Results for O=C(C#Cc1ccccc1)Nc1ccc(F)cc1 ?
PfHsp90 set2: -25; EBI2 block: -5; tim10-1 inh: 9; tim23-1 inh: 29; SKKanGAS inh: -2; TIM10 inh: 15

How did O=C(CSc1ncnc2sc3c(c12)CCCCC3)NCc1ccco1 do in these assays?
PfHsp90 set2: 3; EBI2 block: -7; tim10-1 inh: 47*; tim23-1 inh: 40; SKKanGAS inh: 8; TIM10 inh: 27; tim10-1 confirm: 34*

How did Cc1ccc(-c2ccc([C@H]3[C@@H]4C=CCC[C@@]4(C)C(=O)N3Cc3ccccc3)c(F)c2)cc1 do in these assays?
PfHsp90 set2: -2; EBI2 block: 13; tim10-1 inh: 18; tim23-1 inh: 1; SKKanGAS inh: 43; TIM10 inh: 6

Results for CC(=O)c1sc(N/N=C\c2c(O)ccc3ccccc23)nc1C ?
PfHsp90 set2: 11; EBI2 block: 1; tim10-1 inh: 42*; tim23-1 inh: 23; SKKanGAS inh: 50*; TIM10 inh: 10; tim10-1 confirm: -10

Results for Cc1ccc(N2C(=O)N3[C@H]4c5ccccc5OC[C@@H]4[C@@H](c4ccccc4)[C@@]3(C)C2=O)cc1 ?
PfHsp90 set2: -11; EBI2 block: 0; tim10-1 inh: 49*; tim23-1 inh: 24; SKKanGAS inh: 0; TIM10 inh: 7; tim10-1 confirm: 19

How did COc1ccc(-c2cc(C(=O)N3CCCCCC3)c3ccccc3n2)cc1 do in these assays?
PfHsp90 set2: 3; EBI2 block: 4; tim10-1 inh: 52*; tim23-1 inh: 46; TIM10 inh: 19; tim10-1 confirm: 13

How did CCCn1cnc2c(sc3nc4c(cc32)CSC(C)(C)C4)c1=O do in these assays?
PfHsp90 set2: -30; EBI2 block: 4; tim10-1 inh: 41*; tim23-1 inh: 29; SKKanGAS inh: -9; TIM10 inh: 32; tim10-1 confirm: 8

What do the screens show for `COc1ccc(CN(C)CC(=O)N2CCc3ccccc3C2)cc1`?
PfHsp90 set2: -29; EBI2 block: 3; tim10-1 inh: 8; tim23-1 inh: 21; SKKanGAS inh: 4; TIM10 inh: -1

What do the screens show for `Cn1c(NCc2c(O)ccc3ccccc23)nc2ccccc21`?
EBI2 block: 10; tim10-1 inh: 45*; tim23-1 inh: 36; SKKanGAS inh: 5; TIM10 inh: 28; tim10-1 confirm: 33*

From PubChem
